A short description of experiment [1]: Cellular Toxicity (caspase-3) NIH 3T3 (AID 666). The gist of the method: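 Concentration-response qHTS in NIH 3T3 mouse fibroblasts scores caspase-3/7 activation as rising luminescence after 16 hr compound exposure. Signals are scaled between DMSO-only and 100 uM tamoxifen.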
The nature of experiment [2]: Cellular Toxicity (caspase-3) Renal Proximal Tubule (AID 667).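 Also: cells exposed to compound for 16 hours at 37 °C before detection.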 In outline:
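Luminescent caspase 3/7 signal from peptide-aminoluciferin cleavage measures apoptosis in freshly isolated rat kidney proximal tubule cells after 16 h compound exposure. Concentration-response data are normalized to DMSO and 10 uM staurosporine, and AC50 values come from Hill equation fits.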

The target of experiment [3] is Cytochrome P450 2C9 (Homo sapiens) (UniProt P11712). In words: qHTS Assay for Inhibitors and Substrates of Cytochrome P450 2C9 (AID 883). Also: nearly all actives have a fitted effect of over 60% in size. In outline:
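A luminogenic readout tracked human CYP2C9 (10nM) converting deoxyluciferin (100uM, at KM) in 25mM KPO4 during 60 min at 37C with regenerated NADPH. Values normalized to 57uM sulphaphenazole as complete inhibition.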

Experiment [4] concerns the target Cytochrome P450 2D6 (Homo sapiens) (UniProt P10635). Kind of experiment: qHTS Assay for Inhibitors and Substrates of Cytochrome P450 2D6 (AID 891).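 Also: luciferin methyl ether substrate demethylated by CYP2D6 with NADPH regeneration; nearly all actives have a fitted effect of over 60% in size.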 In outline:
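Human CYP2D6 (5 nM) with 30 uM Luciferin-ME EGE (at Km) in 100 mM KPO4, compound preincubated 10 min, then NADPH regeneration system for 60 min at room temperature. Luciferin read by luminescence; normalized to 1.43 uM quinidine.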
On the technique in general: In qHTS, concentration-response curves come from the screen itself.

The target of experiment [5] is Cytochrome P450 2C19 (Homo sapiens) (UniProt P33261). Kind of experiment: qHTS Assay for Inhibitors and Substrates of Cytochrome P450 2C19 (AID 899). Also: nearly all actives have a fitted effect of over 60% in size. The gist of the method: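 NADPH-dependent conversion of Luciferin-H EGE (10uM, at KM) by 5nM enzyme in 50mM KPO4, 60 min at 37C following 10 min compound preincubation. Stopped with luciferin detection buffer; luminescence read after 20 min.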
Cytochrome P450 2C19 (Homo sapiens), sequence (P33261 whole entry, looked up): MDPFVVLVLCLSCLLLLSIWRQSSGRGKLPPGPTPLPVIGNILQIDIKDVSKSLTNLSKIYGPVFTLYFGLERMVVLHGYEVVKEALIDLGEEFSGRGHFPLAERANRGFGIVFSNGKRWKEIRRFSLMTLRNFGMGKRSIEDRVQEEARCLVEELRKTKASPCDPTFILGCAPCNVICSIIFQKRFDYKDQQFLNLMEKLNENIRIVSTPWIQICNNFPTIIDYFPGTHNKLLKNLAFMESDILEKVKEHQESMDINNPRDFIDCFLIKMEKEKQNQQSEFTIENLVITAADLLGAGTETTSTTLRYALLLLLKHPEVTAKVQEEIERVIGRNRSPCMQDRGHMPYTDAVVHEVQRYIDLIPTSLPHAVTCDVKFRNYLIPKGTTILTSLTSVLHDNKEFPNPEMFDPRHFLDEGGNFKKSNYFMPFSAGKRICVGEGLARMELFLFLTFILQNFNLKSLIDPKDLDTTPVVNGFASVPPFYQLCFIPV

Experiment [6] deals with Cytochrome P450 3A4 (Homo sapiens) (UniProt P08684). Kind of experiment: qHTS Assay for Inhibitors and Substrates of Cytochrome P450 3A4 (AID 884). Also: series mostly up to about 57 µM; nearly all actives have a fitted effect of over 50% in size. The gist of the method: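 20 nM human CYP3A4 with 25 uM Luciferin-PPXE (at KM) in 200 mM KPO4, preincubated 10 min with compound; NADPH regeneration started a 60 min RT reaction. Luciferin detected by luminescence, normalized to 57 uM ketoconazole as full inhibition.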
Cytochrome P450 3A4 (Homo sapiens), sequence (P08684 whole entry, looked up): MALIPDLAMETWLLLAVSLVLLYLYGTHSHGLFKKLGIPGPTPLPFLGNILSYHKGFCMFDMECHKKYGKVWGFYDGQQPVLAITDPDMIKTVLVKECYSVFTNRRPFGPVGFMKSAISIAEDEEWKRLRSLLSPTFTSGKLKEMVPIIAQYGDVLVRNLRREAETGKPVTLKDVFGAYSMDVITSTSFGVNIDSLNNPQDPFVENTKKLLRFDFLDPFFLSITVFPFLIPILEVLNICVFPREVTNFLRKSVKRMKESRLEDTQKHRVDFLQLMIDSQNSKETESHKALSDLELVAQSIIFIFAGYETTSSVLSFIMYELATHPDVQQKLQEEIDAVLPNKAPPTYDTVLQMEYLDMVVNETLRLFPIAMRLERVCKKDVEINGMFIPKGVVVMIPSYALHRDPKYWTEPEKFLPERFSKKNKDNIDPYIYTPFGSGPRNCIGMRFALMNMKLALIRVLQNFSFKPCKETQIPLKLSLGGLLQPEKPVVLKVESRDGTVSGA

Experiment [7] shares this target. Kind of experiment: qHTS Assay for Activators of Cytochrome P450 3A4 (AID 885). Also: nearly all actives have a fitted effect of over 65% in size. The gist of the method:
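20nM CYP3A4 + 25uM Luciferin-PPXE (=KM), 200mM KPO4; cpd 10 min RT; NADPH regen, 60 min RT; stop w/ detection buffer, 20 min; luminescence. Normalized to 57 uM ketoconazole.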

Experiment [8] in a line: Confirmation and Secondary Assay for Modulators of Hemoglobin Beta Chain Splicing at IVS2 654 locus (AID 910).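 Also: per-well total GFP intensity by laser scanning cytometry after 2-day treatment.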 In outline:
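HeLa cells stably carrying EGFP interrupted by mutant beta-globin IVS2-654 intron (CMV-driven) were treated with compound for 2 days at 37C; corrected splicing was scored as total peak GFP intensity per well (488 nm excitation, 500-520 nm emission).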

Experiment [9] deals with Guanine nucleotide-binding protein G(i) subunit alpha-1 (Homo sapiens) (UniProt P63096). In words: qHTS Assay for Inhibitors of RGS12 GoLoco Motif Activity (Green Fluorophore) (AID 879).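 Also: negative values mean loss of peptide binding seen as reduced polarization.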 The source says:
Assay Overview: NIH Molecular Libraries Screening Centers Network [MLSCN] NIH Chemical Genomics Center [NCGC] MLSCN Grant: NS053754-01 Assay Provider: Siderovski, David P, University of North Carolina at Chapel Hill G-protein-coupled receptors (GPCRs) are major targets for drug discovery. The regulator of G-protein signaling (RGS)-protein family has important roles in GPCR signal transduction. RGS proteins contain a conserved RGS-box, which is often accompanied by other signaling regulatory elements. RGS proteins accelerate the deactivation of G proteins to reduce GPCR signaling; however, some also have an effector function and transmit signals. Combining GPCR agonists with RGS inhibitors should potentiate responses, and could markedly increase the agonist's regional specificity. The diversity of RGS proteins with highly localized and dynamically regulated distributions in brain makes them attractive targets for pharmacotherapy of central nervous system disorders. […] A complex of Gai1 and fluorescently labeled G-alpha-binding peptide (the "GoLoco motif") derived from RGS12 is incubated with library members. Inhibitors of the binding are detected by a decrease in the fluorescence polarization (FP) of the fluorophore. Protein was supplied by Prof. David Siderovski, University of North Carolina at Chapel Hill.
Assay Protocol: Reagents/Controls: Assay Buffer: 10 mM Tris-HCl, 150 mM NaCl, 0.1 mM GDP (prepared fresh), and 0.05% NP40 at pH 7.5. […] 10 nM FITC labeled peptide/50 nM protein in columns 1, 2, 5 - 48. […] The plates were incubated for 10 min at room temperature, and then read on ViewLux (Perkin-Elmer) High-throughput CCD imager using FITC polarization filter sets for the fluorescein-labeled decapeptide probe.During dispense, reagent bottles were kept submerged into 4 deg C water bath and all liquid lines were covered with aluminum foil to minimize probe and protein degradation. […]

Experiment [10] is described as follows: qHTS Assay for Identification of Small Molecule Agonists for Hypoxia Response Element Signaling Pathway (AID 914; active = well fitted activation curve with a large enough effect in the signal ratio, with a control signal flat, not every such curve was filed as active; the % refers to the signal ratio). The following applies: ME-180 (cervical carcinoma) HRE-bla reporter, beta-lactamase ratio, CoCl2, 17 h; active compounds read high. The gist of the method:
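Compounds in a titration series were added to ME-180 reporter cells alongside an EC50 level of CoCl2. After 17 hours, beta-lactamase activity was read as the 460nm/530nm emission ratio of CCF4, giving AC50 values.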

A number with no mark means an inactive call. Results filed as inconclusive are left out. A call without a number means that no potency is given here. Active and inactive are the calls of the source. Unless noted, calls follow the shape of the dose curve; as a rule, active = well fitted curve in the direction sought with a large enough effect; inconclusive = small, poorly fitted or top-dose-only effect, or another doubt; inactive = no such curve, though single readings can be large; an effect the other way counts as inactive or inconclusive.

Guanine nucleotide-binding protein G(i) subunit alpha-1 (Homo sapiens), sequence (P63096 whole entry, looked up): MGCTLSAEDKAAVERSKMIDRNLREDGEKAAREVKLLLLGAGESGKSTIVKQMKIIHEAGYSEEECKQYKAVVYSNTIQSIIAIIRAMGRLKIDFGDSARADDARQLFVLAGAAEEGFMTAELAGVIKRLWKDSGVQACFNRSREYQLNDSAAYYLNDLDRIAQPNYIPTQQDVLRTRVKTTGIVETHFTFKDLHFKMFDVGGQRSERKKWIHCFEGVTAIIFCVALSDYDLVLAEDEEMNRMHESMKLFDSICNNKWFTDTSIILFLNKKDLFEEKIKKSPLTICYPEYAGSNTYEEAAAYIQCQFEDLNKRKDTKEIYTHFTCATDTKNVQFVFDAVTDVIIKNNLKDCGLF
Cytochrome P450 2C9 (Homo sapiens), sequence (P11712 whole entry, looked up): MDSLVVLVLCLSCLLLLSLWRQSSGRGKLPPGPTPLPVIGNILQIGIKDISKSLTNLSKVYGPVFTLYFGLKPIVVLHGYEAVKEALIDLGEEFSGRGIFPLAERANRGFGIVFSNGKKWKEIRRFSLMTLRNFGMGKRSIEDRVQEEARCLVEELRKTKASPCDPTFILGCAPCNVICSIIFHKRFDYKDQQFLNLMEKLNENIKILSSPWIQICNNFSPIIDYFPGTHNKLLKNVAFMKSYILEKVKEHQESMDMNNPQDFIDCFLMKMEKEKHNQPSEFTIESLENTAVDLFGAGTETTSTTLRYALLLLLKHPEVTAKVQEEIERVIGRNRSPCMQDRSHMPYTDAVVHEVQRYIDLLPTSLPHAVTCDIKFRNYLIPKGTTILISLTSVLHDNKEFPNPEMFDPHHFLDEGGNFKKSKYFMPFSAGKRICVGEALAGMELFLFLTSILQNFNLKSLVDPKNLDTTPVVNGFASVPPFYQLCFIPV
Cytochrome P450 2D6 (Homo sapiens), sequence (P10635 whole entry, looked up): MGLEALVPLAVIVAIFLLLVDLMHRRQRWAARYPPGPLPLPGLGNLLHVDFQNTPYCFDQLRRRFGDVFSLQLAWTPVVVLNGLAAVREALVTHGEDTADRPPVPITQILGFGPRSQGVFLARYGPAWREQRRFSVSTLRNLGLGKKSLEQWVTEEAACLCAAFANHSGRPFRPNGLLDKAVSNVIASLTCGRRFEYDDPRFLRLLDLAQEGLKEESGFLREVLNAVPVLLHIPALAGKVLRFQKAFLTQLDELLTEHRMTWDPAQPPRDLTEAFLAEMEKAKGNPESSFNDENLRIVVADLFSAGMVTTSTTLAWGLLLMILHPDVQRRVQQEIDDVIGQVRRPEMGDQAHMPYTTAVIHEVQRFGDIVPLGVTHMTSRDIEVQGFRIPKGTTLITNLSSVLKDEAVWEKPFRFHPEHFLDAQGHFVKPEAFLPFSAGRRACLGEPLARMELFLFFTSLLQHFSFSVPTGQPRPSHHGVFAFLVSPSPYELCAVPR

In the case of `O=C(O)CCC(=O)C(=O)O`, the compound was classed as inactive in experiment [1], in experiment [2], in experiment [3] and in experiment [5]. For the same compound, in [4], the activity change, negative = inhibition was 16.8% [at 11.4 µM].
For `CC1=C2[C@@H]([C@H](C)CC[C@H]2/C=C(\C)C(=O)O)[C@H](O)C1`, the compound was called inactive in experiment [1] and in experiment [2]. Besides, the Potency result in [6] was “inactive”.
Turning to `Cc1ccccc1`, the compound was classed as inactive in experiment [1] and in [2]. The Potency entry in experiment [6] was “inactive”.
Regarding `CCCCC/C=C\C/C=C\CCCCCCCC(=O)O`, the compound was classed as inactive in experiment [1], in [2] and in experiment [7].
`CCCCCCCC/C=C\CCCCCCCC(=O)O`: the compound was classed as inactive in experiment [1] and in experiment [2]. Besides, the Potency entry in experiment [6] is “inactive”.
With `CCOc1ccc2c(c1)C(C)=CC(C)(C)N2`, the compound was classed as inactive in experiment [1], in [2], in [7] and in [8].
As for `CC[N+](C)(C)Cc1ccccc1Br`, the result in [9] was inactive.
As to `O=CCCCC=O`, the call in experiment [1] and in [2] was inactive. Further, the Potency result in experiment [6] is “inactive”.
Take `CC(O)CO` (centres undefined): the result in experiment [1] and in experiment [2] was inactive. Moreover, the Potency result in experiment [6] was “inactive”.
In the case of `Nc1ccn([C@H]2CS[C@@H](CO)O2)c(=O)n1`, the outcome in experiment [1] and in [2] was inactive. Moreover, the Potency result in experiment [6] was “inactive”.
On to `CCOC(C)=O`, for which the outcome in experiment [1] and in [2] was inactive. Also, in experiment [6], the Potency result was “inactive”.
Regarding `CC(C)(C)NC(=O)[C@@H]1C[C@@H]2CCCC[C@@H]2CN1C[C@@H](O)[C@H](Cc1ccccc1)NC(=O)[C@H](CC(N)=O)NC(=O)c1ccc2ccccc2n1`, the result in experiment [1] and in experiment [2] was inactive.
With `CC(C)=O`, the result in experiment [1] and in experiment [2] was inactive.
As to `CC1=C(/C=C/C(C)=C/C=C/C(C)=C/CO)C(C)(C)CCC1`, the compound was called inactive in experiment [1], in experiment [2], in [7] and in experiment [8].
For `O=S(=O)(O)O`, the result in experiment [1] and in experiment [2] was inactive. For the same compound, the Potency result in experiment [6] was “inactive”.
For `Cc1c(C)c2c(c(C)c1O)CC[C@@](C)(CCC[C@@H](C)CCC[C@@H](C)CCCC(C)C)O2`, the compound was classed as inactive in experiment [3] and in [5].
In the case of `CCCCCCCC(=O)O`, the compound was called inactive in experiment [1] and in [2]. Also, the Potency result in experiment [6] was “inactive”.
As to `COc1ccc(CCNC[C@H](O)c2ccc(O)cc2)cc1OC`, the compound was classed as inactive in experiment [9] and in experiment [7].
Turning to `CCN(CC)Cc1cc(Nc2ccnc3cc(Cl)ccc23)ccc1O`, the call in experiment [3] and in experiment [5] was inactive. In addition, the Potency result in experiment [6] is “inactive”.
In the case of `CN=C(NC#N)Nc1ccc(C2=NNC(=O)C[C@@H]2C)cc1`, the call in experiment [9], in [3] and in [5] was inactive. Also, the Potency result in experiment [4] is “inactive”. Besides, the activation in experiment [10] is 1.72%.
In the case of `IC(I)I`, the result in [1] and in experiment [2] was inactive. The Potency entry in [6] was “inactive”.
As for `Cc1onc(-c2ccccc2)c1C(=O)N[C@@H]1C(=O)N2[C@@H]1SC(C)(C)[C@@H]2C(=O)O`, the activation in experiment [10] was -2.15%.

For the origin of these results see PubChem BioAssay (NCATS).
